Data from PubChem BioAssay AID1159580 (chemical genetic matrix, 2015).
The campaign covered roughly 5,500 compounds. About 2,000 (36%) were called active. Roughly 18% stayed inconclusive and do not appear here. No stated cut-off is given here; in the data, active means normalized growth mostly below about 0.91 (no sharp cut-off); inconclusive means no clear call, values can overlap the other calls; inactive means mostly above about 0.92. Some of the results follow.

Experiment: chemical genetic growth profiling, strain panel (AID 1159580);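 further: tested at 20 µM; growth read once vehicle control cultures reached saturation at 30 °C; 1 = growth at the plate median or of vehicle wells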
Details: growth OD

Measured: normalized growth

COc1c(CC=C(C)C)c2c(c3oc(=O)c(-c4ccc(OC(C)=O)cc4)c(OC(C)=O)c13)C=CC(C)(C)O2
inactive: S. cerevisiae deletion strains, locus YAL013W, strain DEP1, stronger effect = lower value 0.996 | S. cerevisiae deletion strains, locus YBR021W, strain FUR4, stronger effect = lower value 0.986 | S. cerevisiae deletion strains, locus YBR229C, strain ROT2, stronger effect = lower value 1.03 | S. cerevisiae deletion strains, locus YCL029C, strain bik1, stronger effect = lower value 1.02 | S. cerevisiae deletion strains, locus YDL035C, strain GPR1, stronger effect = lower value 1.04 | S. cerevisiae deletion strains, locus YDL074C, strain BRE1, stronger effect = lower value 1.08 | S. cerevisiae deletion strains, locus YDL101C, strain DUN1, stronger effect = lower value 1.03 | S. cerevisiae deletion strains, locus YDL185W, strain tfp1, stronger effect = lower value 1.02 | S. cerevisiae deletion strains, locus YDL192W, strain arf1, stronger effect = lower value 1.05 | S. cerevisiae deletion strains, locus YDR101C, strain arx1, stronger effect = lower value 1.01 | S. cerevisiae deletion strains, locus YDR162C, strain NBP2, stronger effect = lower value 1.04 | S. cerevisiae deletion strains, locus YDR318W, strain mcm21, stronger effect = lower value 1.02 | S. cerevisiae deletion strains, locus YDR388W, stronger effect = lower value 1.02 | S. cerevisiae deletion strains, locus YDR502C, strain sam2, stronger effect = lower value 1.03 | S. cerevisiae deletion strains, locus YER110C, stronger effect = lower value 1.01 | S. cerevisiae deletion strains, locus YER155C, strain BEM2, stronger effect = lower value 1.01 | S. cerevisiae deletion strains, locus YER167W, strain BCK2, stronger effect = lower value 1.02 | S. cerevisiae deletion strains, locus YGL078C, strain dbp3, stronger effect = lower value 1 | S. cerevisiae deletion strains, locus YGL086W, strain mad1, stronger effect = lower value 1.03 | S. cerevisiae deletion strains, locus YGL248W, strain PDE1, stronger effect = lower value 1.08 | S. cerevisiae deletion strains, locus YGR135W, strain pre9, stronger effect = lower value 1.02 | S. cerevisiae deletion strains, locus YGR252W, strain gcn5, stronger effect = lower value 1.1 | S. cerevisiae deletion strains, locus YHR079C, strain IRE1 (second series), stronger effect = lower value 1.02 | S. cerevisiae deletion strains, locus YHR094C, strain hxt1, stronger effect = lower value 1 | S. cerevisiae deletion strains, locus YHR129C, strain ARP1, stronger effect = lower value 1 | S. cerevisiae deletion strains, locus YHR200W, strain rpn10, stronger effect = lower value 1.03 | S. cerevisiae deletion strains, locus YIL066C, strain RNR3, stronger effect = lower value 1.02 | S. cerevisiae deletion strains, locus YIL073C, strain SPO22, stronger effect = lower value 1.06 | S. cerevisiae deletion strains, locus YIL125W, strain kgd1, stronger effect = lower value 1.02 | S. cerevisiae deletion strains, locus YIR030C, strain dcg1, stronger effect = lower value 0.996 | S. cerevisiae deletion strains, locus YJL095W, strain BCK1, stronger effect = lower value 1.12 | S. cerevisiae deletion strains, locus YJL134W, strain LCB3, stronger effect = lower value 1.01 | S. cerevisiae deletion strains, locus YJL168C, strain set2, stronger effect = lower value 0.997 | S. cerevisiae deletion strains, locus YJL187C, strain SWE1 (second series), stronger effect = lower value 1.03 | S. cerevisiae deletion strains, locus YJR043C, strain POL32, stronger effect = lower value 1.07 | S. cerevisiae deletion strains, locus YJR075W, strain HOC1, stronger effect = lower value 1.03 | S. cerevisiae deletion strains, locus YKL068W, stronger effect = lower value 0.995 | S. cerevisiae deletion strains, locus YKL085W, strain MDH1 (second series), stronger effect = lower value 1.01 | S. cerevisiae deletion strains, locus YKL085W, strain MDH1, stronger effect = lower value 1.01 | S. cerevisiae deletion strains, locus YKL190W, strain CNB1, stronger effect = lower value 0.997 | S. cerevisiae deletion strains, locus YKR001C, strain vps1, stronger effect = lower value 1.05 | S. cerevisiae deletion strains, locus YLR039C, strain RIC1, stronger effect = lower value 1.12 | S. cerevisiae deletion strains, locus YLR058C, strain SHM2, stronger effect = lower value 1.04 | S. cerevisiae deletion strains, locus YLR102C, strain apc9, stronger effect = lower value 1 | S. cerevisiae deletion strains, locus YLR268W, strain sec22, stronger effect = lower value 1.04 | S. cerevisiae deletion strains, locus YLR330W, strain CHS5, stronger effect = lower value 1.02 | S. cerevisiae deletion strains, locus YLR371W, strain rom2, stronger effect = lower value 1.05 | S. cerevisiae deletion strains, locus YLR418C, strain cdc73, stronger effect = lower value 1.08 | S. cerevisiae deletion strains, locus YML016C, strain PPZ1, stronger effect = lower value 1.03 | S. cerevisiae deletion strains, locus YML032C, strain rad52, stronger effect = lower value 1.01 | S. cerevisiae deletion strains, locus YML124C, strain tub3, stronger effect = lower value 0.994 | S. cerevisiae deletion strains, locus YMR078C, strain ctf18, stronger effect = lower value 1 | S. cerevisiae deletion strains, locus YMR223W, strain ubp8, stronger effect = lower value 1.03 | S. cerevisiae deletion strains, locus YMR307W, strain GAS1, stronger effect = lower value 1.15 | S. cerevisiae deletion strains, locus YNL067W, strain RPL9B, stronger effect = lower value 1 | S. cerevisiae deletion strains, locus YNL153C, strain GIM3, stronger effect = lower value 1.03 | S. cerevisiae deletion strains, locus YNL233W, strain BNI4, stronger effect = lower value 1.06 | S. cerevisiae deletion strains, locus YNL250W, strain rad50, stronger effect = lower value 0.989 | S. cerevisiae deletion strains, locus YNL271C, strain bni1, stronger effect = lower value 1.01 | S. cerevisiae deletion strains, locus YNL298W, strain CLA4, stronger effect = lower value 1.01 | S. cerevisiae deletion strains, locus YNL307C, strain MCK1, stronger effect = lower value 1 | S. cerevisiae deletion strains, locus YNR052C, strain pop2, stronger effect = lower value 1.01 | S. cerevisiae deletion strains, locus YOL006C, strain TOP1, stronger effect = lower value 1.17 | S. cerevisiae deletion strains, locus YOL012C, strain htz1 1.04 | S. cerevisiae deletion strains, locus YOL147C, strain pex11, stronger effect = lower value 1.02 | S. cerevisiae deletion strains, locus YOR061W, strain CKA2, stronger effect = lower value 1.02 | S. cerevisiae deletion strains, locus YOR069W, strain VPS5, stronger effect = lower value 1.02 | S. cerevisiae deletion strains, locus YOR136W, strain idh2, stronger effect = lower value 1 | S. cerevisiae deletion strains, locus YOR144C, strain elg1, stronger effect = lower value 1.01 | S. cerevisiae deletion strains, locus YOR184W, strain ser1, stronger effect = lower value 1.04 | S. cerevisiae deletion strains, locus YOR316C, strain cot1, stronger effect = lower value 1.01 | S. cerevisiae deletion strains, locus YPR119W, strain clb2, stronger effect = lower value 1 | S. cerevisiae deletion strains, locus YPR141C, strain kar3, stronger effect = lower value 1 | S. cerevisiae deletion strains, locus YPR163C, strain tif3, stronger effect = lower value 1.02 | S. cerevisiae deletion strains, locus YPR167C, strain met16, stronger effect = lower value 1 | S. cerevisiae deletion strains, strain wtn01, stronger effect = lower value 1.04 | S. cerevisiae strains, strain wild type, stronger effect = lower value 1.02
